Results reported in PubChem BioAssay AID1159580 (chemical genetic matrix, 2015).
Among all 5,500 compounds or so, about 2,000 (36%) were called active. Not shown: some 18% with an inconclusive outcome. No stated cut-off is given here; in the data, active means normalized growth mostly below about 0.91 (no sharp cut-off); inconclusive means no clear call, values can overlap the other calls; inactive means mostly above about 0.92. This is one part of the list.

Test: chemical genetic growth profiling, strain panel (AID 1159580);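 further: tested at 20 µM; growth read once vehicle control cultures reached saturation at 30 °C; 1 = growth at the plate median or of vehicle wells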
Conditions: growth OD

Measured: normalized growth

CC(C)CC1C(=O)N2CCC[C@H]2C2(O)O[C@](NC(=O)C3C=C4c5cccc6[nH]c(Br)c(c56)C[C@H]4N(C)C3)(C(C)C)C(=O)N12 (stereo partly specified)
inactive: S. cerevisiae deletion strains, locus YKL009W, strain mrt4, stronger effect = lower value 0.983 | S. cerevisiae deletion strains, locus YKL068W, stronger effect = lower value 0.97 | S. cerevisiae deletion strains, locus YKL085W, strain MDH1 (second series), stronger effect = lower value 0.963 | S. cerevisiae deletion strains, locus YKL085W, strain MDH1, stronger effect = lower value 0.963 | S. cerevisiae deletion strains, locus YKL160W, strain elf1, stronger effect = lower value 0.993 | S. cerevisiae deletion strains, locus YKL190W, strain CNB1, stronger effect = lower value 0.979 | S. cerevisiae deletion strains, locus YKR001C, strain vps1, stronger effect = lower value 0.989 | S. cerevisiae deletion strains, locus YKR026C, strain gcn3, stronger effect = lower value 0.998 | S. cerevisiae deletion strains, locus YKR091W, strain srl3, stronger effect = lower value 0.979 | S. cerevisiae deletion strains, locus YLL001W, strain dnm1, stronger effect = lower value 0.988 | S. cerevisiae deletion strains, locus YLL026W, stronger effect = lower value 0.977 | S. cerevisiae deletion strains, locus YLL041C, strain sdh2, stronger effect = lower value 0.982 | S. cerevisiae deletion strains, locus YLR027C, strain aat2, stronger effect = lower value 0.977 | S. cerevisiae deletion strains, locus YLR039C, strain RIC1, stronger effect = lower value 0.905 | S. cerevisiae deletion strains, locus YLR058C, strain SHM2, stronger effect = lower value 0.988 | S. cerevisiae deletion strains, locus YLR102C, strain apc9, stronger effect = lower value 0.973 | S. cerevisiae deletion strains, locus YLR113W, strain HOG1, stronger effect = lower value 0.945 | S. cerevisiae deletion strains, locus YLR221C, strain rsa3, stronger effect = lower value 0.983 | S. cerevisiae deletion strains, locus YLR258W, strain gsy2, stronger effect = lower value 0.997 | S. cerevisiae deletion strains, locus YLR262C, strain YPT6 (second series), stronger effect = lower value 0.944 | S. cerevisiae deletion strains, locus YLR262C, strain YPT6, stronger effect = lower value 0.951 | S. cerevisiae deletion strains, locus YLR268W, strain sec22, stronger effect = lower value 0.98 | S. cerevisiae deletion strains, locus YLR320W, strain mms22, stronger effect = lower value 0.982 | S. cerevisiae deletion strains, locus YLR330W, strain CHS5, stronger effect = lower value 0.975 | S. cerevisiae deletion strains, locus YLR342W, strain FKS1 (second series), stronger effect = lower value 0.995 | S. cerevisiae deletion strains, locus YLR342W, strain FKS1, stronger effect = lower value 0.983 | S. cerevisiae deletion strains, locus YLR357W, strain rsc2, stronger effect = lower value 0.933 | S. cerevisiae deletion strains, locus YLR370C, strain arc18, stronger effect = lower value 0.966 | S. cerevisiae deletion strains, locus YLR371W, strain rom2, stronger effect = lower value 0.977 | S. cerevisiae deletion strains, locus YLR384C, strain iki3, stronger effect = lower value 0.987 | S. cerevisiae deletion strains, locus YLR418C, strain cdc73, stronger effect = lower value 0.978 | S. cerevisiae deletion strains, locus YML016C, strain PPZ1, stronger effect = lower value 0.983 | S. cerevisiae deletion strains, locus YML032C, strain rad52, stronger effect = lower value 0.982 | S. cerevisiae deletion strains, locus YML120C, strain ndi1, stronger effect = lower value 0.992 | S. cerevisiae deletion strains, locus YML124C, strain tub3, stronger effect = lower value 0.973 | S. cerevisiae deletion strains, locus YMR058W, strain fet3, stronger effect = lower value 0.973 | S. cerevisiae deletion strains, locus YMR078C, strain ctf18, stronger effect = lower value 0.98 | S. cerevisiae deletion strains, locus YMR125W, strain sto1, stronger effect = lower value 0.99 | S. cerevisiae deletion strains, locus YMR129W, stronger effect = lower value 0.977 | S. cerevisiae deletion strains, locus YMR205C, strain PFK2, stronger effect = lower value 0.97 | S. cerevisiae deletion strains, locus YMR223W, strain ubp8, stronger effect = lower value 0.986 | S. cerevisiae deletion strains, locus YMR231W, strain pep5, stronger effect = lower value 0.99 | S. cerevisiae deletion strains, locus YMR263W, strain SAP30, stronger effect = lower value 0.981 | S. cerevisiae deletion strains, locus YMR307W, strain GAS1, stronger effect = lower value 1.07 | S. cerevisiae deletion strains, locus YNL067W, strain RPL9B, stronger effect = lower value 0.988 | S. cerevisiae deletion strains, locus YNL071W, strain lat1, stronger effect = lower value 0.993 | S. cerevisiae deletion strains, locus YNL128W, strain TEP1, stronger effect = lower value 0.97 | S. cerevisiae deletion strains, locus YNL153C, strain GIM3, stronger effect = lower value 0.986 | S. cerevisiae deletion strains, locus YNL183C, strain NPR1, stronger effect = lower value 0.938 | S. cerevisiae deletion strains, locus YNL209W, strain ssb2, stronger effect = lower value 0.989 | S. cerevisiae deletion strains, locus YNL233W, strain BNI4, stronger effect = lower value 0.986 | S. cerevisiae deletion strains, locus YNL248C, strain rpa49, stronger effect = lower value 0.993 | S. cerevisiae deletion strains, locus YNL250W, strain rad50, stronger effect = lower value 0.952 | S. cerevisiae deletion strains, locus YNL271C, strain bni1, stronger effect = lower value 0.976 | S. cerevisiae deletion strains, locus YNL298W, strain CLA4, stronger effect = lower value 0.986 | S. cerevisiae deletion strains, locus YNL307C, strain MCK1, stronger effect = lower value 0.981 | S. cerevisiae deletion strains, locus YNL322C, strain KRE1 (second series), stronger effect = lower value 0.992 | S. cerevisiae deletion strains, locus YNL322C, strain KRE1, stronger effect = lower value 0.978 | S. cerevisiae deletion strains, locus YNR049C, strain mso1, stronger effect = lower value 0.971 | S. cerevisiae deletion strains, locus YNR052C, strain pop2, stronger effect = lower value 1 | S. cerevisiae deletion strains, locus YOL006C, strain TOP1, stronger effect = lower value 1.02 | S. cerevisiae deletion strains, locus YOL012C, strain htz1 0.94 | S. cerevisiae deletion strains, locus YOL147C, strain pex11, stronger effect = lower value 0.969 | S. cerevisiae deletion strains, locus YOR001W, strain rrp6, stronger effect = lower value 0.997 | S. cerevisiae deletion strains, locus YOR061W, strain CKA2, stronger effect = lower value 0.98 | S. cerevisiae deletion strains, locus YOR069W, strain VPS5, stronger effect = lower value 0.983 | S. cerevisiae deletion strains, locus YOR070C, strain gyp1, stronger effect = lower value 0.985 | S. cerevisiae deletion strains, locus YOR080W, strain dia2, stronger effect = lower value 0.974 | S. cerevisiae deletion strains, locus YOR083W, strain WHI5, stronger effect = lower value 0.995 | S. cerevisiae deletion strains, locus YOR106W, strain vam3, stronger effect = lower value 1.07 | S. cerevisiae deletion strains, locus YOR136W, strain idh2, stronger effect = lower value 0.987 | S. cerevisiae deletion strains, locus YOR144C, strain elg1, stronger effect = lower value 0.979 | S. cerevisiae deletion strains, locus YOR184W, strain ser1, stronger effect = lower value 0.995 | S. cerevisiae deletion strains, locus YOR231W, strain MKK1, stronger effect = lower value 0.981 | S. cerevisiae deletion strains, locus YOR265W, strain rbl2, stronger effect = lower value 0.971 | S. cerevisiae deletion strains, locus YOR270C, strain vph1, stronger effect = lower value 1.07 | S. cerevisiae deletion strains, locus YOR290C, strain snf2, stronger effect = lower value 0.977 | S. cerevisiae deletion strains, locus YOR316C, strain cot1, stronger effect = lower value 0.976 | S. cerevisiae deletion strains, locus YPL051W, strain arl3, stronger effect = lower value 0.985 | S. cerevisiae deletion strains, locus YPL055C, strain LGE1, stronger effect = lower value 1 | S. cerevisiae deletion strains, locus YPL078C, strain atp4, stronger effect = lower value 0.984 | S. cerevisiae deletion strains, locus YPL106C, strain sse1, stronger effect = lower value 0.941 | S. cerevisiae deletion strains, locus YPL240C, strain hsp82, stronger effect = lower value 0.99 | S. cerevisiae deletion strains, locus YPL241C, strain CIN2, stronger effect = lower value 0.988 | S. cerevisiae deletion strains, locus YPL256C, strain CLN2, stronger effect = lower value 0.99 | S. cerevisiae deletion strains, locus YPR119W, strain clb2, stronger effect = lower value 0.988 | S. cerevisiae deletion strains, locus YPR141C, strain kar3, stronger effect = lower value 0.938 | S. cerevisiae deletion strains, locus YPR163C, strain tif3, stronger effect = lower value 0.975 | S. cerevisiae deletion strains, locus YPR167C, strain met16, stronger effect = lower value 0.97 | S. cerevisiae deletion strains, strain wtn01, stronger effect = lower value 0.975 | S. cerevisiae strains, strain wild type, stronger effect = lower value 0.983
